{
  "source": "the supplement of paper PMC13172266",
  "note": "Where a name gives a salt, the structure may show the parent alone.",
  "data": [
    {"system": "U2932 TK216-resistant clone 2", "test": "cell proliferation relative to vehicle (% of vehicle); higher = less growth inhibition", "settings": "50 nM; 72 h", "how_it_was_run": "(§1)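 Parental U2932 cells (ABC-DLBCL) and two clones made resistant to an ETS-targeting agent by almost a year of repeated exposure were treated for 72 h with 348 targeted inhibitors at 500 nM or 50 nM. MTT was then applied for 4 h, the reaction was stopped with 25% SDS, and absorbance was measured on a Cytation 3. Values express proliferation as percent of proliferating cells compared with DMSO vehicle.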", "values": [
      {"smiles": "COc1ccc(C2=N[C@@H](c3ccc(Cl)cc3)[C@@H](c3ccc(Cl)cc3)N2C(=O)N2CCNC(=O)C2)c(OC(C)C)c1", "note": "[Nutlin-3]", "cell proliferation": 106},
      {"smiles": "O=c1sn(-c2cccc3ccccc23)c(=O)n1Cc1ccccc1", "note": "[Tideglusib]", "cell proliferation": 94},
      {"smiles": "CCc1cncnc1N1CCN(Cc2nc3ccc(C(F)(F)F)cc3[nH]2)CC1", "cell proliferation": 100},
      {"smiles": "CN[C@@H](C)C(=O)N[C@H](C(=O)N1CCC[C@H]1C(=O)Nc1snnc1-c1ccccc1)C1CCCCC1", "cell proliferation": 102}
    ]},
    {"system": "U2932 TK216-resistant clone 2", "test": "cell proliferation relative to vehicle (% of vehicle); higher = less growth inhibition", "settings": "500 nM; 72 h", "how_it_was_run": "as §1", "values": [
      {"smiles": "O=C(O)C1(C(=O)O)CCC1.[NH2-].[NH2-].[Pt+2]", "note": "[Carboplatin]", "cell proliferation": 104},
      {"smiles": "C[C@]1(O)C[C@@H](c2nc(-c3ccc4ccc(-c5ccccc5)nc4c3)c3c(N)nccn32)C1", "note": "[OSI-906 (Linsitinib)]", "cell proliferation": 95.1},
      {"smiles": "O=C(O)c1ccc(-c2c[nH]c3ncc(-c4ccccc4)cc23)cc1C1CCCC1", "cell proliferation": 100},
      {"smiles": "CN(C)CC[C@H](CSc1ccccc1)Nc1ccc(S(=O)(=O)NC(=O)c2ccc(N3CCN(Cc4ccccc4-c4ccc(Cl)cc4)CC3)cc2)cc1[N+](=O)[O-]", "cell proliferation": 39.6},
      {"smiles": "O=C(O)c1ccc(Nc2ncc3c(n2)-c2ccc(Cl)cc2C(c2c(F)cccc2F)=NC3)cc1", "cell proliferation": 80.2},
      {"smiles": "CNC(=O)c1cccc(-c2ccc3c(N4CCOC[C@@H]4C)nc(N4CCOC[C@@H]4C)nc3n2)c1", "cell proliferation": 52.9},
      {"smiles": "C[C@]12CCC(=O)C=C1CC[C@@H]1[C@@H]2[C@@H](O)C[C@@]2(C)[C@H]1CC[C@]2(O)C(=O)CO", "note": "[Hydrocortisone]", "cell proliferation": 81.2},
      {"smiles": "Cc1cnc(-c2cnc(NCCNc3ccc(C#N)cn3)nc2-c2ccc(Cl)cc2Cl)[nH]1", "cell proliferation": 97.6},
      {"smiles": "CCOC(=O)C1=C(N)Oc2ccc(Br)cc2C1C(C#N)C(=O)OCC", "note": "(stereo not drawn)", "cell proliferation": 95.7},
      {"smiles": "CN(NC(=O)CC(=O)NN(C)C(=S)c1ccccc1)C(=S)c1ccccc1", "note": "[Elesclomol (STA-4783)]", "cell proliferation": -0.212},
      {"smiles": "CCc1ccc(/C=C2/SC(=S)NC2=O)cc1", "cell proliferation": 103},
      {"smiles": "O=c1[nH]cc(F)c(=O)[nH]1", "note": "[Fluorouracil (5-Fluoracil, 5-FU)]", "cell proliferation": 102},
      {"smiles": "C[C@@H](N)[C@H]1CC[C@H](C(=O)Nc2ccncc2)CC1", "cell proliferation": 102},
      {"smiles": "CN(C)Cc1c(C(=O)NCCOc2ccc(C(=O)NO)cc2)oc2ccccc12", "cell proliferation": 40.3},
      {"smiles": "C[C@@H](Oc1cc(-n2cnc3ccc(CN4CCN(C)CC4)cc32)sc1C(N)=O)c1ccccc1C(F)(F)F", "cell proliferation": 10},
      {"smiles": "COc1ccc2c(Oc3ccc(NC(=O)c4c(C)n(CC(C)(C)O)n(-c5ccccc5)c4=O)nc3)ccnc2c1", "cell proliferation": 103},
      {"smiles": "COc1cc(CCc2cc(NC(=O)c3ccc(N4CC(C)NC(C)C4)cc3)n[nH]2)cc(OC)c1", "note": "(stereo not drawn)", "cell proliferation": 101},
      {"smiles": "CO[C@H]1/C=C\\C=C(/C)C(=O)NC2=CC(=O)C(NCCN(C)C)=C(C[C@@H](C)C[C@H](OC)[C@H](O)[C@@H](C)/C=C(\\C)[C@@H]1OC(N)=O)C2=O", "note": "[17-DMAG (Alvespimycin) HCl]", "cell proliferation": 3.06},
      {"smiles": "Cc1c(NC(=O)OC[C@@H]2COCCN2)cn2ncnc(Nc3ccc4c(cnn4Cc4cccc(F)c4)c3)c12", "cell proliferation": 80.4},
      {"smiles": "C[C@@H]1CN(CC(=O)Nc2ccc3c(c2)Cc2cccc(-c4cc(=O)cc(N5CCOCC5)o4)c2S3)C[C@H](C)O1", "cell proliferation": 101},
      {"smiles": "Oc1ccc(Nc2nc(-c3ccc(Cl)cc3)cs2)cc1", "cell proliferation": 94.9},
      {"smiles": "C=CCn1c(=O)c2cnc(Nc3ccc(N4CCN(C)CC4)cc3)nc2n1-c1cccc(C(C)(C)O)n1", "cell proliferation": 20.5},
      {"smiles": "C=C1/C(=C\\C=C2/CCC[C@]3(C)[C@@H]([C@H](C)/C=C/[C@H](C)C(C)C)CC[C@@H]23)C[C@@H](O)C[C@@H]1O", "note": "[Doxercalciferol]", "cell proliferation": 92.2},
      {"smiles": "Cn1nnc2c(C(N)=O)ncn2c1=O", "note": "[Temozolomide]", "cell proliferation": 110},
      {"smiles": "Nc1nc(N)c2nc(-c3cccc(O)c3)c(-c3cccc(O)c3)nc2n1", "cell proliferation": 100},
      {"smiles": "COc1cc2c(Oc3ccc4[nH]c(C)cc4c3F)ncnc2cc1OCCCN1CCCC1", "note": "[Cediranib (AZD2171)]", "cell proliferation": 92.6},
      {"smiles": "Cc1[nH]c(/C=C2\\C(=O)Nc3ccc(S(=O)(=O)Cc4c(Cl)cccc4Cl)cc32)c(C)c1C(=O)N1CCC[C@@H]1CN1CCCC1", "cell proliferation": 92.4},
      {"smiles": "C[C@@H]1CC(=O)c2c(ccc3c2C(=O)c2cccc(O)c2C3=O)C1", "cell proliferation": 98.5},
      {"smiles": "COC(=O)c1ccc([C@H]2c3[nH]c4ccccc4c3C[C@H](C(=O)OC)N2C(=O)CCl)cc1", "cell proliferation": -2.9},
      {"smiles": "COc1cc(Nc2c(C#N)cnc3cc(OCCCN4CCN(C)CC4)c(OC)cc23)c(Cl)cc1Cl", "note": "[Bosutinib (SKI-606)]", "cell proliferation": 73.1},
      {"smiles": "CN(C)c1nc(N(C)C)nc(N(C)C)n1", "note": "[Altretamine]", "cell proliferation": 102},
      {"smiles": "COc1ccccc1OCC(O)CN1CCN(CC(=O)Nc2c(C)cccc2C)CC1", "note": "(stereo not drawn) [Ranolazine]", "cell proliferation": 91.3},
      {"smiles": "O=c1c(O)c(-c2ccc(O)c(O)c2)oc2cc(O)cc(O)c12", "note": "[Quercetin]", "cell proliferation": 119},
      {"smiles": "Cc1csc(-c2nnc(Nc3ccc(Oc4ncccc4-c4ccnc(N)n4)cc3)c3ccccc23)c1", "cell proliferation": 99.7},
      {"smiles": "CCCCc1nc2cc(/C=C/C(=O)NO)ccc2n1CCN(CC)CC", "note": "[Pracinostat (SB939)]", "cell proliferation": 54},
      {"smiles": "COc1ccc(C2=N[C@@H](c3ccc(Cl)cc3)[C@@H](c3ccc(Cl)cc3)N2C(=O)N2CCNC(=O)C2)c(OC(C)C)c1", "note": "[Nutlin-3]", "cell proliferation": 97.3},
      {"smiles": "O=c1sn(-c2cccc3ccccc23)c(=O)n1Cc1ccccc1", "note": "[Tideglusib]", "cell proliferation": 106},
      {"smiles": "CCc1cncnc1N1CCN(Cc2nc3ccc(C(F)(F)F)cc3[nH]2)CC1", "cell proliferation": 101},
      {"smiles": "CN[C@@H](C)C(=O)N[C@H](C(=O)N1CCC[C@H]1C(=O)Nc1snnc1-c1ccccc1)C1CCCCC1", "cell proliferation": 111}
    ]}
  ]
}
